Test results from article PMC4552634, “A New Set of Chemical Starting Points with Plasmodium falciparum Transmission-Blocking Potential for Antimalarial Drug Discovery” (PLoS ONE, 2015).
Among all 13,000 compounds or so, about 3,200 (25%) showed an effect of 50% or more. The list shows a part of the results.

Tested on: P. falciparum stage V gametocytes
Parameters: BacTiter-Glo ATP luminescence viability of purified stage V gametocytes in 384-well plates, per cent inhibition versus DMSO
Conditions: 48 h, 5 µM; inhibitor

Compound	% Inhibition [%]
Cc1ccc(Cc2c(N)nc3nc(N)nc(N)c3c2C)cc1 [TCMDC-138063]	9.056
NC(N)=Nc1ccc(OCCCCCOc2ccc(N=C(N)N)c(Cl)c2)cc1Cl [TCMDC-137577]	34.57
O=C(O)C(F)(F)F.c1cc(-c2ccc(CNCc3ccsc3)cc2)cc(-c2nc3ccccc3[nH]2)c1 [TCMDC-132563]	-10.09
Cc1ccc(C(=O)Nc2ccc(F)c(F)c2F)cc1S(=O)(=O)N1CCCCC1 [TCMDC-124324]	19.7
O=C(Cc1cccc(Cl)c1)Nc1cccc(-c2c[nH]c3nc(Nc4ccccc4)ncc23)c1 [TCMDC-134679]	29.34
COc1ccc2nccc([C@@H](O)CN3CCC(NCc4cnc5snnc5c4)C(F)C3)c2c1 (stereo partly shown) [TCMDC-141752]	25.48
COc1ccc(-c2cnc(N)c(-c3ccc(O)c(OC)c3)c2)cn1 [TCMDC-133350]	11.39
COc1ccc(-c2cnc3ccc(NCc4ccc(S(N)(=O)=O)cc4)nn23)cn1 [TCMDC-136688]	73.26
Cc1noc(C)c1-c1cccc(CNCc2ccc(-c3ccc(-c4nc5cccc(C)c5[nH]4)cc3)cc2)c1.O=C(O)C(F)(F)F [TCMDC-133061]	-10.97
N#Cc1ccc(-c2ccc(C(=O)NCCCCN3CCC(c4cn(CCCO)c5ccccc45)CC3)cc2)cc1 [TCMDC-138837]	-51.57
O=S(=O)(c1c(Cl)cc(Cl)cc1Cl)N1CCCCC(c2ccc(Cl)cc2)=N1 [TCMDC-134526]	-3.325
CC1(C)N=C(N)N=C(N)N1c1ccc(Oc2ccccc2)cc1 [TCMDC-137712]	1.861
CC(C)(C)OC(=O)N[C@@H](CS(=O)(=O)CCN=C(N)COCc1ccccc1)C(=O)OC(C)(C)C [TCMDC-138107]	24.21
O=C(NC(=S)Nc1cc(C(F)(F)F)cc(C(F)(F)F)c1)c1ccc(Cl)cc1 [TCMDC-124077]	25.76
CCCNc1ccc(-c2cc(C(N)=O)c3[nH]cc(C4CCN(S(=O)(=O)CC)CC4)c3c2)cn1 [TCMDC-136721]	8.74
N=C1NC(=O)C(=Cc2cn(-c3ccccc3)nc2-c2cccc(S(=O)(=O)N3CCCC3)c2)S1 [TCMDC-123756]	0.418
Fc1cccc(COc2ccc(Nc3ncnc4sc(C#CC5CCCCN5)cc34)cc2Cl)c1 (stereo not shown) [TCMDC-138878]	40.6
Cc1nc(-c2cccc(Nc3nccc(NCC(O)c4ccccc4C)n3)c2)cs1 (stereo not drawn) [TCMDC-136567]	-8.142
CN1CCC(NCc2cccc(-c3nn(C)c4nc(NC5CCCC5)ncc34)c2)CC1 [TCMDC-134840]	110.3
O=C(NCc1ccc(C(=O)NC2CCCCC2)cc1)c1ccc(O)c(-c2ccc(Cl)c(Cl)c2)c1 [TCMDC-140825]	-4.793
CN(c1ccc(NC(=O)Nc2cc(C(C)(C)C)on2)cc1)c1ccnc(NCCN2CCOCC2)n1 [TCMDC-141706]	2.344
CCCC1(C)CSc2ccccc2C(c2ccccc2)N1 (stereo not shown) [TCMDC-137314]	11.78

Compound	% Inhibition [%]
Cc1cccc2[nH]c(-c3cccc(-c4ccc(CNCc5ccccc5)cc4)c3)nc12 [TCMDC-132710]	64.93
CC(=O)Nc1ccc(C(=O)Nc2cccc(-c3ccc(-c4nc5cc(F)ccc5[nH]4)s3)c2)cn1 [TCMDC-136833]	-51.51
COc1ccc(COc2c(OC)cc(Cc3cnc(N)nc3N)cc2OC)cc1 [TCMDC-138619]	7.542
Cc1cccc2nc(-c3ccc(-c4cccc(CN5CCC(C(N)=O)CC5)c4)s3)[nH]c12.O=C(O)C(F)(F)F [TCMDC-132690]	-2.69
CCCCCN1CCCCC(NS(=O)(=O)c2ccc(C(=O)Nc3cccc(C(F)(F)F)c3)cc2)C1 (stereo not shown) [TCMDC-132778]	-0.2647
COc1ccccc1CNC(=O)c1cc(Br)cc(N2CCN(c3ccncc3)CC2)c1 [TCMDC-135151]	104.3
Cc1ccccc1C1CCN(C2CCC(NC(=O)/C=C/c3c(F)ccc(F)c3F)CC2)CC1 (stereo not drawn) [TCMDC-133512]	-94.66
Cc1cc(N2CCCC2)nc(Nc2ccc(NC(=O)c3ccc4c(c3)OCO4)cc2)n1 [TCMDC-124955]	-35.01
OC(CNCc1cccc(Oc2ccc(Cl)cc2)c1)c1cc(C(F)(F)F)cc(C(F)(F)F)c1 (stereo not shown) [TCMDC-140302]	49.58
O=C(Nc1ccc(Cl)cc1)Nc1ccc(OCC(O)CN2CCCCC2)cc1 (stereo not drawn) [TCMDC-123519]	4.072
COc1cccc(C(=O)NCc2cccs2)c1Oc1ccccc1 [TCMDC-141236]	3.513
O=C(COc1cnc2ccccc2n1)Nc1ccccc1Sc1ccc(Cl)cc1 [TCMDC-124892]	99.33
O=C(Cc1c(-c2ccccc2)[nH]c2ccccc12)NC1CCC(CN2CCC(c3c[nH]c4ccccc34)CC2)CC1 (stereo not drawn) [TCMDC-139909]	71.88
Cc1[nH]c(C)c(-c2ccc(-c3ccccc3)nc2)c(=O)c1Br [TCMDC-136158]	42.67
C=C[C@H]1CN2CC[C@H]1C[C@H]2[C@H](O)c1cc(-c2ccc(Cl)cc2)nc2ccc(OC)cc12 [TCMDC-139009]	109.5
Cn1cnc2nc(NCCc3ccccc3)nc(NCc3cccc4ccccc34)c21 [TCMDC-131862]	52.06
CCOc1ccc2nc(C)cc(NN=Cc3ccccc3[N+](=O)[O-])c2c1 [TCMDC-142048]	91.47
Oc1ccc(CCCNc2nc(NCc3ccccc3-c3ccccc3)nc(N3CCNCC3)n2)cc1 [TCMDC-133391]	23.94
NC(N)=NC(=O)Nc1cc(Cl)c(Cl)c(Br)c1 [TCMDC-137463]	-17.34
Oc1ccc2ccccc2c1CNCC1CCCCC1 [TCMDC-137608]	2.485
CCCc1cc(C)ccc1OCCCON1C(NC(=O)OCC)=NC(NC(=O)OCC)=NC1(C)C [TCMDC-131343]	12.88
CC[C@H](C)CNC(=O)c1cncc(-c2cccc(CNC3Cc4ccccc4C3)c2)c1 [TCMDC-134218]	-33.07

Compound	% Inhibition [%]
O=c1cc(NCCCNCc2cccc(OC(F)(F)C(F)F)c2)[nH]c2ccccc12 [TCMDC-139419]	-24.87
O=C(O)C(F)(F)F.c1cc(-c2ccc(CNCCc3ccncc3)cc2)cc(-c2nc3ccccc3[nH]2)c1 [TCMDC-132553]	67.12
CCOC(=O)NC1=NC(C)(C)N(OCCCOc2cc(Cl)c(Cl)cc2Cl)C(N)=N1 [TCMDC-131741]	-6.814
Cc1cc(C)n2nc(C(=O)Nc3cc(C(F)(F)F)ccc3N3CCOCC3)nc2n1 [TCMDC-123614]	4.468
CC(C)c1ccc(O)cc1Nc1ccnc2ccc(C(F)(F)F)cc12 [TCMDC-138278]	-32.37
Cc1cccc2[nH]c(-c3ccc(-c4cccc(NC(=O)Nc5ccc(F)c(F)c5F)c4)cc3)nc12 [TCMDC-133234]	-5.873
O=C(NCCc1ccccc1)[C@H](Cc1ccccc1)Nc1ccnc(NCC2CCCCC2)n1 [TCMDC-134711]	29.07
O=C(/C=C/c1ccc(Cl)c(Cl)c1)NCCCCN1CCCN(C(=O)Nc2ccc(F)c(Cl)c2)CC1 [TCMDC-135931]	-30.88
Cc1nc2ccccc2n1C1CC2CCC(C1)N2Cc1nccn1-c1ccccc1 (stereo not shown) [TCMDC-134167]	-3.664
CC(C)Nc1cc(C(=O)N[C@@H](Cc2ccccc2)[C@H](O)CNC2CCOCC2)c(F)c(N2CCCCS2(=O)=O)c1 [TCMDC-135541]	-18.96
O=C(O)C(F)(F)F.O=C1CCCN1CCCNCc1ccc(-c2ccc(-c3nc4cc(C(F)(F)F)ccc4[nH]3)cc2)cc1 [TCMDC-132760]	37.39
CC[C@H](C)CNC(=O)c1ccnc(-c2cccc(CN(C)C3CCN(C)CC3)c2)c1 [TCMDC-134243]	-9.422
Oc1ccc2ccccc2c1C=NNc1nc(Nc2ccccc2)nc(N2CCOCC2)n1 [TCMDC-123839]	-12.77
COc1ccc(-c2cccc(NC(=O)c3cccc(Cl)c3)c2)cc1CNC(C)C [TCMDC-133340]	-37.98
CC(=NN=C(N)N)c1ccc2ccc3ccccc3c2c1 [TCMDC-137667]	76.83
N#Cc1cccc(C(=O)Nc2cccc(-c3ccc(CN4CCC(O)CC4)cc3)c2)c1 [TCMDC-132652]	-17.85
CN1CCN(Cc2cccc(-c3ccc4c(Nc5ccc(Oc6ccccc6)cc5)ccnc4c3)c2)CC1 [TCMDC-138476]	95.08
CCc1ccc(NC(=O)c2ccc(CN3CCCN(CC4CCCCC4)CC3)cc2)cc1 [TCMDC-136437]	-21.72
COc1cc(Nc2ccnc3ccc(C(F)(F)F)cc23)cc(OC)c1OC [TCMDC-138471]	8.096
CCOc1ccc(-c2nonc2NC(=O)c2ccco2)cc1OCC [TCMDC-125197]	3.347
